This passage reports outcome and AC50 results from PubChem BioAssay (EPA / NIEHS).

Inconclusive results are not listed. Active and inactive are the calls of the source. The calls were made as follows, unless noted: active = hit-call score of the fitted dose curve at least 0.9, where 1 is the maximum; inactive = score below 0.9.

Assay [1] can be described thus: CCTE_Padilla_ZF_Score.Craniofacial: CCTE's 144 Hour Post-fertilization zebrafish Assay Score for Craniofacial Malformation, Padilla Lab (AID 2284405). An outline of the steps: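 Craniofacial defects were scored at 6 dpf by two blinded observers using stereomicroscopy. Exposure of wild-type embryos began at 6–8 hpf in sealed wells of 10% Hanks' solution at 26C, with chemical removed by rinsing at 5 dpf.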

Assay [2] in a line: CCTE_Padilla_ZF_Score.Edema: CCTE's 144 Hour Post-fertilization zebrafish Assay Score for Edema Malformation, Padilla Lab (AID 2284406). A digest of the protocol:
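Edema scored at 6 dpf by two blinded observers under a stereo microscope, in single outbred wild-type larvae exposed from 6-8 hpf in sealed wells (Hanks', 26C, 14:10 h light) and chemical-free after a 5 dpf rinse.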

Assay [3] is described as follows: CCTE_Padilla_ZF_Score.Spine: CCTE's 144 Hour Post-fertilization zebrafish Assay Score for Spine Malformation, Padilla Lab (AID 2284407). An outline of the steps: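 Spine malformation scored at 6 dpf by two independent blinded observers under stereomicroscope, after static sealed exposure from 6–8 hpf at 26C in Hanks' solution with rinse on 5 dpf. Positive-direction fit against DMSO control.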

A short description of assay [4]: CCTE_Padilla_ZF_Score.Swim_bladder: CCTE's 144 Hour Post-fertilization zebrafish Assay Score for Swim Bladder Malformation, Padilla Lab (AID 2284408). An outline of the steps:
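Swim bladder inflation scored at 6 dpf by two blinded observers under a stereo microscope. Exposure ran from 6–8 hpf in sealed wells of 10% Hanks' at 26C, with rinsing at 5 dpf; DMSO served as baseline.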

Assay [5] is described as follows: CCTE_Padilla_ZF_Score.Position: CCTE's 144 Hour Post-fertilization zebrafish Assay Score for Position, Padilla Lab (AID 2284409). A digest of the protocol:
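Wild-type zebrafish embryos (with chorions) exposed singly from 6–8 hpf in sealed wells of Hanks' solution at 26C, rinsed at 5 dpf. At 6 dpf, blinded assessors scored abnormal water-column position by brightfield stereomicroscopy, relative to DMSO.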

A short description of assay [6]: CCTE_Padilla_ZF_Score.Living: CCTE's 144 Hour Post-fertilization zebrafish Assay Score for Viability, Padilla Lab (AID 2284410).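 Also: larval death at 6 dpf judged by absent heartbeat or coagulation.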 A digest of the protocol: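 Mortality at 6 dpf, judged as absent heartbeat or coagulation by two blinded observers, after sealed static exposure beginning at 6–8 hpf at 26C. Larvae were rinsed free of chemical at 5 dpf, and activity was fitted relative to DMSO.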

Assay [7] is described as follows: CCTE_Padilla_ZF_Score.Tail: CCTE's 144 Hour Post-fertilization zebrafish Assay Score for Tail Malformation, Padilla Lab (AID 2284414). An outline of the steps: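 Tail malformations were scored at 6 dpf by two blinded assessors under a stereo microscope. Chorionated embryos had been exposed from 6-8 hpf in sealed wells of 10% Hanks' at 26 C, then rinsed free of chemical at 5 dpf.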

Assay [8] can be described thus: CCTE_Padilla_ZF_Score.Blood_pooling: CCTE's 144 Hour Post-fertilization zebrafish Assay Score for Blood Pooling, Padilla Lab (AID 2284415). A digest of the protocol:
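Blood pooling was scored at 6 dpf under a stereo microscope by two blinded assessors, fitted upward against DMSO. Single embryos were dosed at 6–8 hpf in 10% Hanks', kept sealed at 26C (14:10 h cycle) and rinsed at 5 dpf.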

Assay [9] in a line: CCTE_Padilla_ZF_Score.Any: CCTE's 144 Hour Post-fertilization zebrafish Assay Score for Any Mortality or Malformation, Padilla Lab (AID 2284416). An outline of the steps:
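Wild-type zebrafish embryos with chorions, one per well in 10% Hanks' from 6–8 hpf, dosed in sealed plates at 26 C, 14:10 h light:dark; rinsed at 5 dpf; blinded scoring at 6 dpf for death or malformation, versus DMSO.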

Assay [10] has as its system SRY-box transcription factor 2 (SOX2) Protein Expression, Deisenroth Lab, SOX2 (gene 6657). The assay is described as follows: CCTE_Deisenroth_DEVTOX-GLR_Endo_SOX2: CCTE's DevTox GLR-Endo Assay Evaluation of SRY-box transcription factor 2 (SOX2) Protein Expression, Deisenroth Lab (AID 2284412; active = hit-call score of the fitted dose curve at least 0.9, where 1 is the maximum). An outline of the steps:
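Endpoint is percent SOX2-positive cells (SOX2+ count/total cells) minus 0.2% DMSO control, from high-content imaging of fixed, nuclear-stained RUES2-GLR cells. Dosing twice at 24 h intervals over 48 h differentiation, 1 nM–200 uM in 10 points.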

Assay [11] concerns SRY-box transcription factor 17 (SOX17) Protein Expression, Deisenroth Lab, SOX17 (gene 64321). Put plainly: CCTE_Deisenroth_DEVTOX-GLR_Endo_SOX17: CCTE's DevTox GLR-Endo Assay Evaluation of SRY-box transcription factor 17 (SOX17) Protein Expression, Deisenroth Lab (AID 2284413). An outline of the steps:
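Fluorescent microscopy of a SOX17 reporter in RUES2-GLR pluripotent cells scored endoderm differentiation after 48 h and two 24-h-spaced exposures. Values are percent change in SOX17+ population against 0.2% DMSO, n=4 experimental replicates.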

Assay [12] relates to Brachyury (BRA) Protein Expression, TBXT (gene 6862). The assay is described as follows: CCTE_Deisenroth_DEVTOX-GLR_Endo_BRA: CCTE's DevTox GLR-Endo Assay Evaluation of Brachyury (BRA) Protein Expression, Deisenroth Lab (AID 2284417). An outline of the steps: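 RUES2-GLR pluripotent cells differentiated 48 h with two chemical exposures 24 h apart, 10-point range 1 nM - 200 uM. Percentage of BRA+ cells per total count by high-content imaging, minus 0.2% DMSO control.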

Assay [13] is described as follows: CCTE_Deisenroth_DEVTOX-GLR_Endo_CellCount: Viability Assessment in CCTE's DevTox GLR-Endo Assay, Deisenroth Lab (AID 2284420). A digest of the protocol:
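Percent change in nuclear-stain cell counts versus 0.2% DMSO, from high-content imaging over 5 fields per well. Over a 48 h endoderm differentiation, RUES2-GLR cells received two doses 24 h apart across a 1 nM–200 uM series, with n=4.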

Assay [14] relates to SRY-box transcription factor 17 (SOX17) Protein Expression, Deisenroth Lab, SOX17 (gene 64321). The assay is described as follows: CCTE_Deisenroth_DEVTOX-GLR_Pluri_SOX17: CCTE's DevTox GLR-Pluri Assay Evaluation of SRY-box transcription factor 17 (SOX17) Protein Expression, Deisenroth Lab (AID 2284427; active = hit-call score of the fitted dose curve at least 0.9, where 1 is the maximum). An outline of the steps:
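The endpoint is SOX17+ cells as a fraction of cell count, corrected for the 0.2% DMSO control and obtained by high-content fluorescence imaging of fixed cells. Cells were RUES2-GLR under a 48-hour endoderm differentiation, dosed twice at 24-hour intervals over 1 nM–200 uM.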

Assay [15] concerns SRY-box transcription factor 2 (SOX2) Protein Expression, Deisenroth Lab, SOX2 (gene 6657). The assay is described as follows: CCTE_Deisenroth_DEVTOX-GLR_Pluri_SOX2: CCTE's DevTox GLR-Pluri Assay Evaluation of SRY-box transcription factor 2 (SOX2) Protein Expression, Deisenroth Lab (AID 2284428). A digest of the protocol:
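Percent SOX2+ cells (SOX2+ count per total cells, fluorescent imaging) in RUES2-GLR human pluripotent line, expressed relative to 0.2% DMSO. Compounds dosed twice at 24 h intervals during 48 h, 1 nM - 200 uM, 10 concentrations.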

Assay [16] concerns Brachyury (BRA) Protein Expression, Deisenroth Lab, TBXT (gene 6862). The assay is described as follows: CCTE_Deisenroth_DEVTOX-GLR_Pluri_BRA: CCTE's DevTox GLR-Pluri Assay Evaluation of Brachyury (BRA) Protein Expression, Deisenroth Lab (AID 2284429; active = hit-call score of the fitted dose curve at least 0.9, where 1 is the maximum). An outline of the steps: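 Mesoderm readout after 48 h differentiation of human RUES2-GLR cells, dosed twice (24-h intervals) at 1 nM - 200 uM. BRA+ frequency from fluorescence imaging of fixed, nuclear-stained cells, DMSO-corrected.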

Assay [17] in a line: CCTE_Deisenroth_DEVTOX-GLR_Pluri_CellCount: Viability Assessment in CCTE's DevTox GLR-Pluri Assay Evaluation of Total Cell Counts, Deisenroth Lab (AID 2284430). A digest of the protocol: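 Cytotoxicity readout: fluorescent nuclei counts by high-content imaging, expressed as percent change relative to 0.2% DMSO. Human RUES2-GLR pluripotent line differentiated 48 h, dosed twice at 24-h intervals across 1 nM - 200 uM (10 points).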

With `FC(F)(F)COCC(F)(F)F`, the compound was called inactive in assay [1], in assay [2], in [3], in assay [4], in assay [5] and in [6]. Besides, the compound was called inactive in assay [7], in assay [8] and in [9].

Regarding `CS(=O)(=O)OCCCCOS(C)(=O)=O`, the outcome in [10] was inactive. In addition, the concentration at half-maximal activity (AC50) in assay [11] was 44.5 µM (active); in assay [12], 100 µM (active); in [13], 14.4 µM (active); in [14], 45.4 µM (active); in assay [15], 2.44 µM (active); in [16], 50.7 µM (active). Further, the AC50 in [17] was 20.1 µM (active).

What is called AC50 is the concentration giving half of the maximal activity seen.
